SMILES strings stand for the structures. Out of some 2,400 compounds screened, about 95 (4%) were called active.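 How the source made its calls: active means mean of duplicate membrane potential ratios lying over 3 SD above or below the buffer control mean, so actives fall on both sides; inactive means the rest.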 Only a sample is shown.

A short description of this test: membrane potential effects in parental HEK293, counter-screen for CHT inhibitor project, cell-based, membrane potential dye (AID 493222).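 Further: parental cells lack the transporter so any hit is non-specific.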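 On membrane potential ratio readout (active if shifted either direction beyond buffer ±3SD; no single direction): ratio is peak minus trough fluorescence over baseline after EC90 choline challenge.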 The following applies: choline response, at 10 µM; active = decrease or increase beyond buffer ±3SD.
With `O=C(O)c1ccc(N/N=C/c2cn(-c3ccccc3)nc2-c2cccs2)cc1`, the membrane potential ratio readout (active if shifted either direction beyond buffer ±3SD; no single direction) result is “inactive”. In the case of `O=C(Nc1nonc1-c1ccc(Cl)cc1)c1ccco1` it was “inactive”. Next, `CC(=O)c1ccc(Oc2cc(C)nc(-n3nc(C)cc3C)n2)cc1`: “inactive”; `COC(=O)CN1C(C)=Nc2ccc(Br)cc2C1c1ccccc1` (configuration not stated): “inactive”. In the case of `Cc1cccc(N(C)C(=O)CN2C(=O)COc3ccc(S(=O)(=O)N4CCCCCC4)cc32)c1` it was -12.1 (active); in that of `O=C1/C(=C/c2ccc(F)cc2)SC(=S)N1NS(=O)(=O)c1ccccc1`, “inactive”; in that of `CC1CCCC(NC(=O)c2cccc(N3CCCC3=O)c2)C1C` (configuration not stated), “inactive”. For `Cc1ccc2nc(Nc3ccccc3)cc(C)c2c1`, the membrane potential ratio readout (active if shifted either direction beyond buffer ±3SD; no single direction) result is “inactive”. On to `CCN(Cc1ccccc1)S(=O)(=O)c1cc(C(=O)O)ccc1OC`, for which the membrane potential ratio readout (active if shifted either direction beyond buffer ±3SD; no single direction) result is “inactive”. In the case of `COc1ccc(N2C(=O)CNC2=S)cc1` it was “inactive”; in that of `CNCC(O)c1ccc(O)c(O)c1` (configuration not stated), “inactive”; in that of `CCc1cc2c(N3CCN(c4nnc(CC)s4)CC3)ncnc2s1`, “inactive”. Next, `O=C(NCCc1ccc2c(c1)OCCO2)c1cc2ccccc2o1`: “inactive”; `O=S(=O)(Cc1cc(Cl)nc(-c2cccnc2)n1)c1ccccc1`: “inactive”. In the case of `O=C(O/N=C(/c1ccccc1)c1ccncc1)c1ccccc1[N+](=O)[O-]` it was “inactive”.

In the case of `Cc1ccc(SC(CC(=O)c2ccc(C(C)(C)C)cc2)C(=O)O)cc1` (configuration not stated), the membrane potential ratio readout (active if shifted either direction beyond buffer ±3SD; no single direction) result is “inactive”. In the case of `CCOC(=O)N1CCN(C(=O)c2ccc(CN(c3ccc(C)c(C)c3)S(C)(=O)=O)cc2)CC1` it was “inactive”. As to `O=C(Cn1ncc2c3ccccc3n(Cc3ccccc3)c2c1=O)NCCCN1CCOCC1`, the membrane potential ratio readout (active if shifted either direction beyond buffer ±3SD; no single direction) entry was “inactive”. In the case of `Cc1ccc(CS(=O)(=O)c2ncc(Cl)c(C(=O)Nc3nnc(C)s3)n2)cc1` it was “inactive”; in that of `O=[N+]([O-])c1ccccc1Nc1ccc(O)cc1`, 2.4 (active). Take `O=C(CCCN1C(=O)CSc2ncccc21)N1CCN(c2cccc(C(F)(F)F)c2)CC1`: the membrane potential ratio readout (active if shifted either direction beyond buffer ±3SD; no single direction) entry is “inactive”. Next, `CC(=O)N1CCN(S(=O)(=O)c2cccc(C(=O)NC3CCC(C)CC3)c2)CC1` (configuration not stated): “inactive”. In the case of `CC1(C)SC2C(NC(=O)COc3ccccc3)C(=O)N2C1C(=O)O` (configuration not stated) it was “inactive”; in that of `Cc1oc2cc([N+](=O)[O-])c(O)c([N+](=O)[O-])c2c1C(=O)c1ccc(Br)cc1`, 2.79 (active).

For `CC(NC(=O)c1ccc(N2CCNCC2)c([N+](=O)[O-])c1)C12CC3CC(CC(C3)C1)C2` (configuration not stated), the membrane potential ratio readout (active if shifted either direction beyond buffer ±3SD; no single direction) entry is “inactive”. Next, `O=C(O)c1ccc(/C=C2\SC(=S)N(NC(=O)c3ccc(Br)cc3)C2=O)cc1`: “inactive”; `CCCn1c2ccccc2c2cnn(CC(=O)NCCCN3CCCCC3CC)c(=O)c21` (configuration not stated): “inactive”.

Consider `COc1nc(OC)nc(N(C)CCO)n1`, for which the membrane potential ratio readout (active if shifted either direction beyond buffer ±3SD; no single direction) result is “inactive”. On to `Cc1c(C(=O)OC(C)C)sc(NC(=O)c2cccnc2)c1C#N`, for which the membrane potential ratio readout (active if shifted either direction beyond buffer ±3SD; no single direction) entry is “inactive”.

With `CCn1c(SCCC(C)C)nnc1-c1c[nH]c2ccccc12`, the membrane potential ratio readout (active if shifted either direction beyond buffer ±3SD; no single direction) result is “inactive”.

Regarding `Cc1ccc(C(=O)NC2CCCC(C)C2C)cc1S(=O)(=O)N1CCCCC1` (configuration not stated), the membrane potential ratio readout (active if shifted either direction beyond buffer ±3SD; no single direction) entry is “inactive”. With `N#Cc1ccc(C(=O)Nc2cccc3cccnc23)c(F)c1`, the membrane potential ratio readout (active if shifted either direction beyond buffer ±3SD; no single direction) entry was “inactive”.

Consider `C/C(=N\Nc1nc2ccccc2[nH]1)c1cccs1`, for which the membrane potential ratio readout (active if shifted either direction beyond buffer ±3SD; no single direction) result was “inactive”. In the case of `CC(C)CCn1c(CN(C)Cc2ccccc2)nc2c1c(=O)n(C)c(=O)n2C` it was “inactive”; in that of `CCC(C(=O)N1CCOCC1)n1c(C(=O)OC)cc2occc21` (configuration not stated), “inactive”; in that of `CC(=O)OCCOCn1cnn2c(=O)c(Br)c(C)nc12`, “inactive”. In the case of `O=C(OCC(=O)c1c[nH]c2ccccc12)c1cccc(O)c1` it was “inactive”; in that of `O=C(/C=C/c1cn(-c2ccccc2)nc1-c1ccc2c(c1)OCCO2)NCCCN1CCOCC1`, “inactive”. Next, `CCOc1ccc(/C=C2\SC(=S)N(NC(=O)c3ccncc3)C2=O)cc1OC`: “inactive”; `CC(C)n1c(=S)[nH]c2cc(C(F)(F)F)ccc21`: “inactive”; `CCN(CC(=O)NCc1ccc(Cl)cc1)C(=O)CSc1ccccc1`: “inactive”.

For `COCCNc1nc(-n2nc(C)cc2C)nc2sc3c(c12)CCCC3`, the membrane potential ratio readout (active if shifted either direction beyond buffer ±3SD; no single direction) result was “inactive”. As for `O=C(Nc1ccccc1C(=O)NCCCn1ccnc1)c1ccc(Cl)cc1Cl`, the membrane potential ratio readout (active if shifted either direction beyond buffer ±3SD; no single direction) entry is “inactive”. As for `C/C(=N/NC(=O)c1cc(Cl)ccc1O)C12CC3CC(CC(C3)C1)C2`, the membrane potential ratio readout (active if shifted either direction beyond buffer ±3SD; no single direction) result was “inactive”. In the case of `CCc1ccc2c(c1)C1(NN=C(c3ccccc3)S1)C(=O)N2` (configuration not stated) it was “inactive”. In the case of `COc1ccc(/C=C2/SC(=O)N(CCCCCC(=O)Nc3ccccc3C(=O)O)C2=S)cc1` it was “inactive”. With `O=C(C1CCN(S(=O)(=O)c2ccc(Br)s2)CC1)N1CCN(c2ccccc2)CC1`, the membrane potential ratio readout (active if shifted either direction beyond buffer ±3SD; no single direction) result was “inactive”. `CCc1ccccc1N1CN(Cc2ccco2)CNC1=S`: the membrane potential ratio readout (active if shifted either direction beyond buffer ±3SD; no single direction) entry is “inactive”. In the case of `CC1CCN(CCCNC(=O)CN2C(=O)CSc3ccc(S(=O)(=O)N4CCCCC4)cc32)CC1` it was “inactive”; in that of `CC(C)(C)c1ccc(C(=O)CSc2ncn[nH]2)cc1`, “inactive”. In the case of `CC(=O)Nc1nc2c(s1)C(=O)NCC(C)(C)C2` it was “inactive”; in that of `COc1ccc(-n2nnnc2CNC(=O)c2ccc3ccccc3c2)cc1`, “inactive”; in that of `COc1ccc(C(CNC(=O)c2cccc(NS(=O)(=O)c3ccc(C)c(F)c3)c2)N2CCCC2)cc1` (configuration not stated), “inactive”. In the case of `COC(=O)C(C(=O)Nc1cccc(Cl)c1C)C1CCCC1` (configuration not stated) it was “inactive”; in that of `CCCCCn1c(=O)c(C(=O)OCC)c(Cl)c2ccccc21`, “inactive”.

On to `COc1cc2ccccc2cc1C(=O)Nc1ccc(S(=O)(=O)Nc2cc(C)on2)cc1`, for which the membrane potential ratio readout (active if shifted either direction beyond buffer ±3SD; no single direction) result is “inactive”. Next, `Cc1ccc2c(C)c(C(=O)N3CCC(N4CCC(C(=O)NC5CC5)CC4)CC3)oc2c1`: “inactive”; `Cc1nn(CC(=O)NCC2CCCO2)c(=O)c2cc3ccccc3n12` (configuration not stated): “inactive”. In the case of `O=S(=O)(c1cccc(-c2nnc(SC(F)F)n2-c2ccccc2)c1)N1CCCCC1` it was “inactive”; in that of `COc1ccc(Cn2c(=O)sc3ccccc32)cc1OC`, -8.59 (active). `COc1ccc(C(=O)NNC(=S)NC(=O)c2ccccc2)cc1`: the membrane potential ratio readout (active if shifted either direction beyond buffer ±3SD; no single direction) result is “inactive”. `O=c1c2ccccc2nnn1CSc1nc2sc3c(c2c(=O)n1CC1CCCO1)CCC3` (configuration not stated): the membrane potential ratio readout (active if shifted either direction beyond buffer ±3SD; no single direction) entry is “inactive”.
